# Data from the supplement of paper PMC8728848.
# The full list was thinned out, with the strongest signals kept by preference.
# B1: ZG16p (Homo sapiens), O60844 (protein)
# chain: ARSSSYSGEYGGGGGKRFSHSGNQLDGPITALRVRVNTYYIVGLQVRYGKVWSDYVGGRNGDLEEIFLHPGESVIQVSGKYKWYLKKLLFVTDKGRYLSFGKDSGTSFNAVPLHPNTVLRFISGRSGSLIDAIGLHWDVYPSSCSRC
# Legend:
# Experiment in all cases: glycan array binding signal (z-score within array); higher = stronger binding
# Conditions in all cases: glycan notation: IUPAC condensed, linker removed
# [1] = molecular target: 3dGal(b1-3)[Fuc(a1-4)]Glc
# How it was run: (§1)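 Glycan array data came from 3228 arrays in the Consortium for Functional Glycomics database, and only arrays with an available protein sequence were kept. Glycan names were put into IUPAC-condensed notation, and columns mapping to the same glycan were averaged. The binding signal is a within-array Z-score, averaged across arrays of one protein sequence run at different concentrations or buffers and across linkers. A negative Z-score can be read as non-binding.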
# [2] = molecular target: Fuc(a1-3)[3dGal(b1-4)]Glc
# How it was run: as §1
# [3] = molecular target: Fuc(a1-3)[Gal(b1-4)]GlcNAc(b1-3)Gal(b1-4)Glc
# How it was run: as §1
# [4] = molecular target: Fuc(a1-3)[Gal6S(b1-4)]GlcNAc(b1-3)Gal(b1-4)Glc
# How it was run: as §1
# Gal(a1-6)Glc = molecular target: Gal(a1-6)Glc
# How it was run: as §1
# Gal(b1-4)Glc = molecular target: Gal(b1-4)Glc
# How it was run: as §1
# [5] = molecular target: Gal(b1-4)GlcNAc(b1-2)Man(a1-3)[Man(a1-6)]Man(b1-4)GlcNAc(b1-4)GlcNAc
# How it was run: as §1
# [6] = molecular target: Gal(b1-4)GlcNAc(b1-3)[Fuc(a1-3)[Gal(b1-4)]GlcNAc(b1-6)]Gal(b1-4)Glc
# How it was run: as §1
# Glc(a1-3)Glc = molecular target: Glc(a1-3)Glc
# How it was run: as §1
# [7] = molecular target: Glc(a1-4)Glc(a1-4)Glc(a1-4)Glc(a1-4)Glc(a1-4)Glc(a1-4)Glc(a1-4)Glc
# How it was run: as §1
# [8] = molecular target: Glc(a1-4)Glc(a1-4)Glc(a1-4)Glc(a1-4)Glc(a1-4)Glc(a1-4)Glc(a1-4)Glc(a1-4)Glc(a1-4)Glc
# How it was run: as §1
# [9] = molecular target: Glc(a1-4)Glc(a1-4)Glc(a1-4)Glc(a1-4)Glc(a1-4)Glc(a1-4)Glc(a1-4)Glc(a1-4)Glc(a1-4)Glc(a1-4)Glc(a1-4)Glc
# How it was run: as §1
# [10] = molecular target: Glc(a1-4)Glc(a1-4)Glc(a1-4)Glc(a1-4)Glc(a1-4)Glc(a1-4)Glc(a1-4)Glc(a1-4)Glc(a1-4)Glc(a1-4)Glc(a1-4)Glc(a1-4)Glc
# How it was run: as §1
# Glc(a1-6)Glc(a1-6)Glc = molecular target: Glc(a1-6)Glc(a1-6)Glc
# How it was run: as §1
# [11] = molecular target: Glc(b1-3)Glc(b1-3)Glc(b1-3)Glc
# How it was run: as §1
# Glc(b1-6)Glc = molecular target: Glc(b1-6)Glc
# How it was run: as §1
# GlcA(b1-3)Gal(b1-4)Glc = molecular target: GlcA(b1-3)Gal(b1-4)Glc
# How it was run: as §1
# [12] = molecular target: GlcNAc(b1-2)[GlcNAc(b1-4)]Man(a1-3)[GlcNAc(b1-2)[GlcNAc(b1-4)][GlcNAc(b1-6)]Man(a1-6)][GlcNAc(b1-4)]Man(b1-4)GlcNAc(b1-4)GlcNAc
# How it was run: as §1
# [13] = molecular target: GlcNAc(b1-3)[GlcNAc(b1-6)]Gal
# How it was run: as §1
# [14] = molecular target: GlcNAc(b1-4)GlcNAc(b1-4)GlcNAc(b1-4)GlcNAc(b1-4)GlcNAc(b1-4)GlcNAc
# How it was run: as §1
# [15] = molecular target: Kdn(a2-3)Gal(b1-3)GlcNAc(b1-3)Gal(b1-4)Glc
# How it was run: as §1
# [16] = molecular target: Kdn(a2-3)Gal(b1-4)[Fuc(a1-3)]GlcNAc(b1-3)Gal
# How it was run: as §1
# Man(a1-3)Man = molecular target: Man(a1-3)Man
# How it was run: as §1
# Man(a1-3)Man(b1-4)GlcNAc = molecular target: Man(a1-3)Man(b1-4)GlcNAc
# How it was run: as §1
# [17] = molecular target: Man(b1-4)Man(b1-4)Man(b1-4)Man(b1-4)Man(b1-4)Man
# How it was run: as §1
# [18] = molecular target: Neu5Ac(a2-3)Gal(b1-3)GlcNAc(b1-3)[Fuc(a1-3)[Gal(b1-4)]GlcNAc(b1-6)]Gal(b1-4)Glc
# How it was run: as §1
# Neu5Ac(a2-3)Gal(b1-4)Glc = molecular target: Neu5Ac(a2-3)Gal(b1-4)Glc
# How it was run: as §1
# [19] = molecular target: Neu5Ac(a2-3)Gal(b1-4)[Fuc(a1-3)]GlcNAc(b1-6)Gal(b1-4)Glc
# How it was run: as §1
# [20] = molecular target: Neu5Ac(a2-3)Gal6S(b1-4)[Fuc(a1-3)]GlcNAc(b1-3)Gal(b1-4)Glc
# How it was run: as §1
# [21] = molecular target: Neu5Ac(a2-6)Gal(b1-3)GlcNAc(b1-3)[Fuc(a1-3)[Gal(b1-4)]GlcNAc(b1-6)]Gal(b1-4)Glc
# How it was run: as §1
# [22] = molecular target: Neu5Ac(a2-8)Neu5Ac(a2-8)Neu5Ac(a2-3)Gal(b1-4)Glc
# How it was run: as §1
# [23] = molecular target: Neu5Ac9Me(a2-3)Gal(b1-4)Glc
# How it was run: as §1
# [24] = molecular target: Neu5Gc(a2-6)Gal(b1-4)GlcNAc(b1-2)Man(a1-3)[Neu5Gc(a2-6)Gal(b1-4)GlcNAc(b1-2)Man(a1-6)]Man(b1-4)GlcNAc(b1-4)GlcNAc
# How it was run: as §1
# [25] = molecular target: Xyl(b1-2)[Man(a1-3)][Man(a1-6)]Man(b1-4)GlcNAc(b1-4)[Fuc(a1-3)]GlcNAc
# How it was run: as §1
binder,measurement,setting,value
B1,glycan array binding signal (z-score),[1],-0.327
same,glycan array binding signal (z-score),[2],-0.025
same,glycan array binding signal (z-score),[3],-0.178
same,glycan array binding signal (z-score),[4],-0.328
same,glycan array binding signal (z-score),Gal(a1-6)Glc,-0.272
same,glycan array binding signal (z-score),Gal(b1-4)Glc,-0.133
same,glycan array binding signal (z-score),[5],-0.273
same,glycan array binding signal (z-score),[6],-0.328
same,glycan array binding signal (z-score),Glc(a1-3)Glc,2.88
same,glycan array binding signal (z-score),[7],1.93
same,glycan array binding signal (z-score),[8],1.95
same,glycan array binding signal (z-score),[9],4.4
same,glycan array binding signal (z-score),[10],2.82
same,glycan array binding signal (z-score),Glc(a1-6)Glc(a1-6)Glc,0.475
same,glycan array binding signal (z-score),[11],0.797
same,glycan array binding signal (z-score),Glc(b1-6)Glc,2.7
same,glycan array binding signal (z-score),GlcA(b1-3)Gal(b1-4)Glc,-0.328
same,glycan array binding signal (z-score),[12],-0.42
same,glycan array binding signal (z-score),[13],0.435
same,glycan array binding signal (z-score),[14],-0.328
same,glycan array binding signal (z-score),[15],-0.328
same,glycan array binding signal (z-score),[16],-0.328
same,glycan array binding signal (z-score),Man(a1-3)Man,2.78
same,glycan array binding signal (z-score),Man(a1-3)Man(b1-4)GlcNAc,2.31
same,glycan array binding signal (z-score),[17],-0.328
same,glycan array binding signal (z-score),[18],-0.328
same,glycan array binding signal (z-score),Neu5Ac(a2-3)Gal(b1-4)Glc,-0.276
same,glycan array binding signal (z-score),[19],-0.328
same,glycan array binding signal (z-score),[20],-0.328
same,glycan array binding signal (z-score),[21],-0.328
same,glycan array binding signal (z-score),[22],-0.328
same,glycan array binding signal (z-score),[23],-0.328
same,glycan array binding signal (z-score),[24],-0.282
same,glycan array binding signal (z-score),[25],-0.369
